{
  "source": "paper PMC11062922",
  "about": "(Nature Chemical Biology, 2023)",
  "design_in_all_cases": "species or system human, MV4-11 + K-562 + COLO205 + SK-N-BE2 + OVCAR-8",
  "key": {"CDK16": {"system": "CDK16", "details": "read-out: apparent Kd, n = 1"}, "CDK17": {"system": "CDK17", "details": "read-out: apparent Kd, n = 1"}, "CDK2": {"system": "CDK2", "details": "read-out: apparent Kd, n = 1"}, "CDK6": {"system": "CDK6", "details": "read-out: apparent Kd, n = 1"}, "CDK9": {"system": "CDK9", "details": "read-out: apparent Kd; compound concentrations: 100 nM and 1000 nM (sheet 'Samples'), CATDS: 7.0025924153680405E-2; n = 1"}, "CDKL5": {"system": "CDKL5", "details": "read-out: apparent Kd; compound concentrations: 100 nM and 1000 nM (sheet 'Samples'), CATDS: 0.107974532487744; n = 1"}, "DYRK1A": {"system": "DYRK1A", "details": "read-out: apparent Kd; compound concentrations: 100 nM and 1000 nM (sheet 'Samples'), CATDS: 7.1113198150105694E-2; n = 1"}, "GSK3A": {"system": "GSK3A", "details": "read-out: apparent Kd; compound concentrations: 100 nM and 1000 nM (sheet 'Samples'), CATDS: 0.31666625502072798; n = 1"}, "GSK3B": {"system": "GSK3B", "details": "read-out: apparent Kd; compound concentrations: 100 nM and 1000 nM (sheet 'Samples'), CATDS: 0.45532128509290898; n = 1"}, "MAPK14": {"system": "MAPK14", "details": "read-out: apparent Kd; compound concentrations: 100 nM and 1000 nM (sheet 'Samples'), CATDS: 5.6581371759273497E-2; n = 1"}, "MAPK7": {"system": "MAPK7", "details": "read-out: apparent Kd; compound concentrations: 100 nM and 1000 nM (sheet 'Samples'), CATDS: 4.4821094432651497E-2; n = 1"}, "MAPK9": {"system": "MAPK9", "details": "read-out: apparent Kd, compound concentrations: 100 nM and 1000 nM (sheet 'Samples'), n = 1"}, "MELK": {"system": "MELK", "details": "read-out: apparent Kd; compound concentrations: 100 nM and 1000 nM (sheet 'Samples'), CATDS: 4.5559662583992203E-2; n = 1"}, "NQO2": {"system": "NQO2", "details": "read-out: apparent Kd, compound concentrations: 100 nM and 1000 nM (sheet 'Samples'), n = 1"}, "PRKD2": {"system": "PRKD2", "details": "read-out: apparent Kd; compound concentrations: 100 nM and 1000 nM (sheet 'Samples'), CATDS: 5.0441088598544299E-2; n = 1"}, "TP53RK": {"system": "TP53RK", "details": "read-out: apparent Kd; compound concentrations: 100 nM and 1000 nM (sheet 'Samples'), CATDS: 4.9816696124222203E-2; n = 1"}, "ICK": {"system": "ICK", "details": "read-out: apparent Kd; compound concentrations:100 nM and 1000 nM (sheet 'Samples'); n = 1"}, "NNT": {"system": "NNT", "details": "read-out: apparent Kd; compound concentrations:100 nM and 1000 nM (sheet 'Samples'); n = 1"}, "CDC42": {"system": "CDC42", "details": "read-out: apparent Kd; compound concentrations: 100 nM and 1000 nM (sheet 'Samples'), CATDS: 4.3032630224219597E-2; n = 1"}, "CLK1": {"system": "CLK1", "details": "read-out: apparent Kd; compound concentrations: 100 nM and 1000 nM (sheet 'Samples'), CATDS: 4.7124029654616303E-2; n = 1"}, "CLK4": {"system": "CLK4", "details": "read-out: apparent Kd; compound concentrations: 100 nM and 1000 nM (sheet 'Samples'), CATDS: 4.6212544182609797E-2; n = 1"}, "COX5A": {"system": "COX5A", "details": "read-out: apparent Kd; compound concentrations: 100 nM and 1000 nM (sheet 'Samples'), CATDS: 4.3023154041585097E-2; n = 1"}, "CSNK1D": {"system": "CSNK1D", "details": "read-out: apparent Kd; compound concentrations: 100 nM and 1000 nM (sheet 'Samples'), CATDS: 4.2260690384559901E-2; n = 1"}, "CSNK1E": {"system": "CSNK1E", "details": "read-out: apparent Kd; compound concentrations: 100 nM and 1000 nM (sheet 'Samples'), CATDS: 3.6484131745227702E-2; n = 1"}, "EIF2AK1": {"system": "EIF2AK1", "details": "read-out: apparent Kd; compound concentrations: 100 nM and 1000 nM (sheet 'Samples'), CATDS: 4.9510201878617897E-2; n = 1"}, "GAK": {"system": "GAK", "details": "read-out: apparent Kd; compound concentrations: 100 nM and 1000 nM (sheet 'Samples'), CATDS: 0.41748311116987502; n = 1"}, "IGF1R": {"system": "IGF1R", "details": "read-out: apparent Kd; compound concentrations: 100 nM and 1000 nM (sheet 'Samples'), CATDS: 4.75175381268634E-2; n = 1"}, "INSR": {"system": "INSR", "details": "read-out: apparent Kd; compound concentrations: 100 nM and 1000 nM (sheet 'Samples'), CATDS: 6.6437205793840798E-2; n = 1"}, "MAPK10": {"system": "MAPK10", "details": "read-out: apparent Kd; compound concentrations: 100 nM and 1000 nM (sheet 'Samples'), CATDS: 0.17405984899870899; n = 1"}, "MAPK8": {"system": "MAPK8", "details": "read-out: apparent Kd; compound concentrations: 100 nM and 1000 nM (sheet 'Samples'), CATDS: 0.110364514010045; n = 1"}, "PSMC4": {"system": "PSMC4", "details": "read-out: apparent Kd; compound concentrations: 100 nM and 1000 nM (sheet 'Samples'), CATDS: 4.1025682332982399E-2; n = 1"}, "PTK2B": {"system": "PTK2B", "details": "read-out: apparent Kd; compound concentrations: 100 nM and 1000 nM (sheet 'Samples'), CATDS: 7.7838120070478606E-2; n = 1"}, "TNK1": {"system": "TNK1", "details": "read-out: apparent Kd; compound concentrations: 100 nM and 1000 nM (sheet 'Samples'), CATDS: 8.1062749446302901E-2; n = 1"}, "TTK": {"system": "TTK", "details": "read-out: apparent Kd; compound concentrations: 100 nM and 1000 nM (sheet 'Samples'), CATDS: 5.00246606430578E-2; n = 1"}, "[1]": {"details": "compound concentrations:100 nM and 1000 nM (sheet 'Samples')"}},
  "note": "Read-outs that look alike come from different tables or passages of the source.",
  "data": [
    {"smiles": "CCC(NN(C)C)=C1C(=O)Nc2ccc(C(C)=O)cc21", "note": "[BI00036838]", "values": [
      {"measurement": "potency estimated from few doses", "setting": "CDK16; compound concentrations: 100 nM and 1000 nM (sheet 'Samples'), CATDS: 6.3187514520784194E-2", "value": 753, "unit": "nM"},
      {"measurement": "potency estimated from few doses", "setting": "CDK17; compound concentrations: 100 nM and 1000 nM (sheet 'Samples'), CATDS: 5.2851487986603697E-2", "value": 1210, "unit": "nM"},
      {"measurement": "potency estimated from few doses", "setting": "CDK2; compound concentrations: 100 nM and 1000 nM (sheet 'Samples'), CATDS: 4.7813901315705599E-2", "value": 1640, "unit": "nM"},
      {"measurement": "potency estimated from few doses", "setting": "CDK6; compound concentrations: 100 nM and 1000 nM (sheet 'Samples'), CATDS: 5.8978881187618598E-2", "value": 895, "unit": "nM"},
      {"measurement": "potency estimated from few doses", "setting": "CDK9", "value": 590, "unit": "nM"},
      {"measurement": "potency estimated from few doses", "setting": "CDKL5", "value": 233, "unit": "nM"},
      {"measurement": "potency estimated from few doses", "setting": "DYRK1A", "value": 569, "unit": "nM"},
      {"measurement": "potency estimated from few doses", "setting": "GSK3A", "value": 27.3, "unit": "nM"},
      {"measurement": "potency estimated from few doses", "setting": "GSK3B", "value": 15, "unit": "nM"},
      {"measurement": "potency estimated from few doses", "setting": "MAPK14", "value": 999, "unit": "nM"},
      {"measurement": "potency estimated from few doses", "setting": "MAPK7", "value": 2060, "unit": "nM"},
      {"measurement": "potency estimated from few doses", "setting": "MAPK9; CATDS: 4.6942214024324101E-2", "value": 1750, "unit": "nM"},
      {"measurement": "potency estimated from few doses", "setting": "MELK", "value": 1940, "unit": "nM"},
      {"measurement": "potency estimated from few doses", "setting": "NQO2; CATDS: 5.78366102928662E-2", "value": 942, "unit": "nM"},
      {"measurement": "potency estimated from few doses", "setting": "PRKD2", "value": 1390, "unit": "nM"},
      {"measurement": "potency estimated from few doses", "setting": "TP53RK", "value": 1440, "unit": "nM"}
    ]},
    {"smiles": "CS(=O)(=O)N1CCC(Nc2ncc(C(=O)c3c(F)cccc3F)c(N)n2)CC1", "note": "[RO4930481-000]", "values": [
      {"measurement": "potency estimated from few doses", "setting": "CDK16; [1]", "value": 1350, "unit": "nM"},
      {"measurement": "potency estimated from few doses", "setting": "CDK17; [1]", "value": 1470, "unit": "nM"},
      {"measurement": "potency estimated from few doses", "setting": "CDK2; [1]", "value": 1000, "unit": "nM"},
      {"measurement": "potency estimated from few doses", "setting": "CDK6; [1]", "value": 1750, "unit": "nM"},
      {"measurement": "potency estimated from few doses", "setting": "ICK", "value": 1260, "unit": "nM"},
      {"measurement": "potency estimated from few doses", "setting": "NNT", "value": 1110, "unit": "nM"}
    ]},
    {"smiles": "CCCN1CCCC(c2ccc(Nc3nc(Nc4cc(F)ccc4C(N)=O)c4cc[nH]c4n3)c(OC)c2)C1", "note": "(stereo not shown) [GSK1173862A]", "values": [
      {"measurement": "potency estimated from few doses", "setting": "CDC42", "value": 1230, "unit": "nM"},
      {"measurement": "potency estimated from few doses", "setting": "CLK1", "value": 927, "unit": "nM"},
      {"measurement": "potency estimated from few doses", "setting": "CLK4", "value": 982, "unit": "nM"},
      {"measurement": "potency estimated from few doses", "setting": "COX5A", "value": 1230, "unit": "nM"},
      {"measurement": "potency estimated from few doses", "setting": "CSNK1D", "value": 1310, "unit": "nM"},
      {"measurement": "potency estimated from few doses", "setting": "CSNK1E", "value": 2340, "unit": "nM"},
      {"measurement": "potency estimated from few doses", "setting": "EIF2AK1", "value": 805, "unit": "nM"},
      {"measurement": "potency estimated from few doses", "setting": "GAK", "value": 17.6, "unit": "nM"},
      {"measurement": "potency estimated from few doses", "setting": "IGF1R", "value": 905, "unit": "nM"},
      {"measurement": "potency estimated from few doses", "setting": "INSR", "value": 391, "unit": "nM"},
      {"measurement": "potency estimated from few doses", "setting": "MAPK10", "value": 65.2, "unit": "nM"},
      {"measurement": "potency estimated from few doses", "setting": "MAPK8", "value": 143, "unit": "nM"},
      {"measurement": "potency estimated from few doses", "setting": "MAPK9; CATDS: 6.3911773548267894E-2", "value": 427, "unit": "nM"},
      {"measurement": "potency estimated from few doses", "setting": "NQO2; CATDS: 4.0166930587455497E-2", "value": 1570, "unit": "nM"},
      {"measurement": "potency estimated from few doses", "setting": "PSMC4", "value": 1450, "unit": "nM"},
      {"measurement": "potency estimated from few doses", "setting": "PTK2B", "value": 280, "unit": "nM"},
      {"measurement": "potency estimated from few doses", "setting": "TNK1", "value": 257, "unit": "nM"},
      {"measurement": "potency estimated from few doses", "setting": "TTK", "value": 783, "unit": "nM"}
    ]}
  ]
}
